From PubChem BioAssay
Tgondii IFNg – blocks Toxoplasma gondii growth in the presence of IFN-gamma; Toxoplasma gondii growth in IFN-gamma-treated host cells; stronger effect = lower value; activity change, negative = inhibition, % (test concentration not listed); actives 3.8% (n = 69,000); in the data active = activity change below about -70%, passing the limit was not always enough;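 note: host cells are HeLa cells infected with Toxoplasma gondii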
Starred values were filed as active, the others as inactive; i = inactive. Shown is part of a subset that was picked to be rich in hits.

SMILES	Tgondii IFNg
COCCN1C(=O)CCc2cc(NS(=O)(=O)c3ccc(C(F)(F)F)cc3)ccc21	1.0
Cc1ccc(NC(=O)N2CCC3(CC2)Nc2ccccc2-n2cccc23)cc1Cl	i
CC(C)(C)[S@@](=O)N1Cc2cc(C(=O)NC3CCC3)nc(-c3cccc(Br)c3)c2[C@H]1CCO	48.4
Cc1cc(C)cc(NC(=O)CN2C(=O)CCc3cc(Br)ccc32)c1	-39.5
COc1ccc(-c2nc(CSc3nc4c(c(=O)[nH]3)CN(Cc3ccccc3)CC4)c(C)o2)cc1	-77.3*
Cc1ccc(S(=O)(=O)N=Nc2c(O)[nH]c3ccccc23)cc1	30.8
O=C(NCc1coc(-c2ccccc2)n1)C1CC2(CCNCC2)CN1 (stereo unspecified)	7.1
Cc1nccc([C@H]2C[C@H]3CCN(S(C)(=O)=O)C[C@@H]3O2)n1	-8.3
COc1cc(-c2nc(Nc3ccc(C)cc3)c3ccccc3n2)cc(OC)c1OC	-93.2*
CCCCC(=O)Nc1cc(C(=O)O)ccc1N1CCC(C(N)=O)(N2CCCCC2)CC1	28.6
C=CCOC[C@@H]1CCC[C@]12CN(Cc1ccc(C)s1)CCO2	-7.5
CCCn1c(=O)c(C(=O)NCCN(CC)CC)c(O)c2ccccc21	-32.5
COc1cccc(-c2nc(Cn3nnc(C(=O)Nc4ccccc4F)c3C)c(C)o2)c1OC	69.6
O=C(Oc1ccc(Cl)c2cccnc12)c1cccnc1	-67.6
COc1c(F)cccc1C(=O)N(C)Cc1ccc(C)o1	-1.7
COc1ccccc1NC(=O)Nc1ccc(-c2nc(-c3ccc(C)cc3C)co2)cc1	-16.7
Cc1cnn(Cc2nc(-c3ccc(NC(=O)Cc4ccccc4C)cc3)oc2C)c1	132.8
COc1cccc(-c2nccc(C(F)(F)F)n2)c1OC	-2.3
NC(=O)c1cnc2n1CCN(C(=O)CN1CCOc3ccccc3C1)C2	-4.8
COc1cccc(S(=O)(=O)N2CCCCN3[C@H](CO)[C@H](c4ccc(C#CCC(C)C)cc4)[C@H]3C2)c1	-81.3*
Cc1ccccc1C1CC(=O)c2cnc3[nH]n(-c4ccccc4)c(=O)c3c2C1 (stereo unspecified)	-90.9*
Cc1ccc2[nH]c3c(c2c1)CCOc1ccccc1-3	21.2
CCN1C(=O)C2(c3ccccc31)c1[nH]c3ccccc3c1CCN2C(C)=O (stereo unspecified)	i
Cc1ccc(-n2cc(CN(C)Cc3cn(C)nc3C)c(-c3ccc(F)cc3)n2)cc1	-8.3
O=C(Nc1ccc(F)cc1)N1CCn2cnnc2C1	-25.1
SMILES	Tgondii IFNg
COc1cccc(-n2cc(CN(C)Cc3cc(F)ccc3F)cn2)c1	10.9
CC1=CC(C)(C)N=C(Nc2nc(C)c3cc(C)cc(C)c3n2)N1	-99.0*
Cc1cccc(-c2nc(Cn3nnc(C(=O)NCc4ccc(C(F)(F)F)cc4)c3C)c(C)o2)c1	7.7
CCOc1ccc(-c2ccccc2NC(=O)C2CC2)cc1	23.0
Cc1c(C2=CCN(S(=O)(=O)c3cccc4cccnc34)CC2)c2ccccc2n1Cc1c(F)cccc1Cl	-57.0
Cc1ccc(S(=O)(=O)N(C)Cc2nc(-c3ccccc3C)oc2C)c(C)c1	-13.3
Cc1ccc(F)c(NC(=O)Nc2ccc(-c3cccc4[nH]nc(N)c34)cc2)c1	-75.0*
CCOC(=O)c1c(NC(=O)CC2c3ccccc3Oc3ccccc32)sc(C)c1C	-15.6
COc1ccc(C(N)=O)cc1-c1ccc(-n2cccn2)cc1	4.5
Cc1ccc2c(c1C)-n1cccc1C1(CCN(S(=O)(=O)c3ccccc3)CC1)N2	11.6
COc1ccc(S(=O)(=O)N(C)C[C@H]2Oc3c(NC(=O)c4nc5ccccc5s4)cccc3C(=O)N([C@@H](C)CO)C[C@H]2C)cc1	-82.4*
Cc1cnc(C(=O)N2C[C@H]3C[C@@H]4[C@@](C2)(CN(CC(C)C)S4(=O)=O)O3)cn1	416.9
CC(C)[C@H](O)C(=O)N[C@@H](C)C(=O)N[C@H]1C(=O)N(C)CCc2ccccc21	-6.0
COc1ccc(S(=O)(=O)Nc2nnc(CC(C)C)s2)cc1	7.0
CN1C(=O)C(c2ccccc2)CC12CCN(c1ncccn1)CC2 (stereo unspecified)	-4.5
CC(C)NC(=O)N1Cc2nccn2CC(COc2cccnc2)C1 (stereo unspecified)	8.8
C=C1SC(Nc2c(C)cccc2C)=NC12CCCCC2	-81.1*
CSc1ccc(-c2noc(-c3c(O)c4cc(C)ccc4[nH]c3=O)n2)cc1	17.3
COc1ccc(C(NC(=O)c2c(O)cccc2O)c2ccncc2)cc1 (stereo unspecified)	-1.4
O=C(c1cc2cccnc2n(Cc2ccccc2)c1=O)N1CCN(c2ccccc2)CC1	7.8
COC(=O)CC1(C(=O)OC)Oc2ccc(Cl)cc2C(=O)N1c1ccc(F)cc1F (stereo unspecified)	-70.5*
C=Cn1cc(CN(Cc2cccnc2)Cc2ccccc2F)c(C)n1	5.8
CN(Cc1cc(-c2ccccc2)no1)Cc1ccc(-c2ccn[nH]2)o1	-4.3
Cc1ccc(N=Nc2c(-c3ccccc3)[nH]n(C(N)=S)c2=O)cc1	-105.0*
CC(C)NC(=O)CC1CC2(CCN(Cc3cnn(C)c3)CC2)Oc2ccccc21 (stereo unspecified)	39.4
SMILES	Tgondii IFNg
NCCC(=O)N1c2ccccc2Sc2ccccc21	32.4
CCOCC1CCC2C1OCCN2C(=O)C1CCCO1 (stereo unspecified)	-6.1
COCCN1C(=O)CCc2cc(NC(=O)C3CCC3)ccc21	30.7
CC(=O)NC1(c2ccccc2)CCN(Cc2ccc3c(c2)CC(C)(C)O3)CC1	0.8
COc1cc2c(cc1OC)CN(CCc1ccc(NC(=O)c3cccc4c(=O)c5cccc(OC)c5[nH]c34)cc1)CC2	-83.9*
CCCN1CCc2nc(SCc3nc(-c4ccc(OC)cc4OC)oc3C)[nH]c(=O)c2C1	15.5
COc1ccc(CN2CCN(C3CCCCC3)C(=O)C2)cc1C(=O)O	-3.7
C=CCN1C(=O)CCC12CCCN(C(=O)c1ccc[nH]1)CC2 (stereo unspecified)	-56.7
CN(C)C(=O)CN1CCN(Cc2cccc(C(=O)Nc3cnn(C)c3)c2)CC1	11.1
CCCn1cc(CNC(=O)Cc2ccccn2)cn1	5.2
COc1ccc(C(=O)N2CCN(c3cccc(C(F)(F)F)c3)CC2)cc1OC	-79.3*
CCOC(=O)c1[nH]c(=O)[nH]c1CN1[C@@H]2CC[C@H]1CN(C)C(=O)C2	5.2
Cc1cc(C(=O)N2C[C@@H]3OCCN(CCN4CCCC4)[C@H]3C2)c(C)o1	-1.0
Cc1cc(C)c(S(=O)(=O)N2CCC3(CC2)NCCN=C3NC2CCCCC2)cc1C	-37.9
